Screens (PubChem)
In the library only some 11% were active in any assay of this set; here they are far more common.
HP1b binding inh = HP1-beta chromodomain-methylated histone interaction inhibition; P83916; AlphaScreen HP1-beta / biotin-H3K9me3 peptide binding; Potency, µM (highest dose often 114 µM), for inactives: top-dose activity change, negative = inhibition, most hits filed as inhibitors; actives 0.56% (n = 390,000); further: nearly all actives have a fitted effect of over 70% in size
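AlphaScreen: HP1-beta (50 nM) preformed 30 min with biotin-H3(1-18)K9me3 peptide (50 nM) in PBS pH 7.4, 0.01% Tween-20. Compound added for 30 min at RT, then streptavidin donor/nickel chelate acceptor beads (10 ug/mL) for 30 min.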
JMJD2A Tudor inh = inhibitors of human JMJD2A Tudor domain. O75164. AlphaScreen JMJD2A-Tudor / H3K4me3 peptide binding. actives 4.4% (n = 390,000). Potency, µM (titrated, usually from 114 µM), without a hit: at the highest dose activity change, negative = inhibition, hits mostly inhibitors. AID 504339; further: on the % scale 0 is the no-effect control and ±100 the full control effect; nearly all actives have a fitted effect of over 50% in size
Target sequence (O75164 whole entry, looked up, the tested form may be a part): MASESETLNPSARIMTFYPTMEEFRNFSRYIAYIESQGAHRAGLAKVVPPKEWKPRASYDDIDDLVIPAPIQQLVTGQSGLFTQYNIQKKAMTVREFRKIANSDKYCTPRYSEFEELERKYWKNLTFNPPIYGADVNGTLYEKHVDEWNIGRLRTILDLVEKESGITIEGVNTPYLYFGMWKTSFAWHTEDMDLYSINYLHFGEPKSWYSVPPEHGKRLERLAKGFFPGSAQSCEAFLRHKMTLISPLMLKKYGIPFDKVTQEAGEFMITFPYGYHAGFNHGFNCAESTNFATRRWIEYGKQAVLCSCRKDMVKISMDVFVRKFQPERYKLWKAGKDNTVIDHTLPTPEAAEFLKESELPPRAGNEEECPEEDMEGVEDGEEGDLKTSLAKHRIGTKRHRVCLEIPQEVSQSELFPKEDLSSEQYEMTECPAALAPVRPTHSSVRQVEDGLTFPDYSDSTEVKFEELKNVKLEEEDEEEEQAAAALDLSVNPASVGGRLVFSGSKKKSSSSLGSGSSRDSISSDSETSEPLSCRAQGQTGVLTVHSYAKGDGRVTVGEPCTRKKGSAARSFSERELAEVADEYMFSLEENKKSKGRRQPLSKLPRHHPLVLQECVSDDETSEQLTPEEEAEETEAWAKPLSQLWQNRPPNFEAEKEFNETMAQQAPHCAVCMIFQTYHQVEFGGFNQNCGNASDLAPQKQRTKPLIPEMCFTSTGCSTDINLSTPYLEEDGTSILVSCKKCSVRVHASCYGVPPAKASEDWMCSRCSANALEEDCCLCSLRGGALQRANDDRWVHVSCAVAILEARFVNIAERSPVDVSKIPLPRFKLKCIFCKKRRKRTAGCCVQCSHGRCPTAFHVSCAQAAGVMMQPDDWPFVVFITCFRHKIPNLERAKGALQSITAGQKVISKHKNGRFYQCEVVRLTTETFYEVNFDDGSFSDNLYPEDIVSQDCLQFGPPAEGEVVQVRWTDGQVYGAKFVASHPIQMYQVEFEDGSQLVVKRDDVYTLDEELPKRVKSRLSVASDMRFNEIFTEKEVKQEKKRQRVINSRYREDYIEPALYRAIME
BAZ2B inh = inhibitors of human BAZ2B bromodomain | Q9UIF8 | AlphaScreen BAZ2B-H3K14Ac peptide displacement | Potency, µM (doses to about 114 µM), for the others: at the top dose activity change, negative = inhibition, hits mostly inhibitors | actives 4.4% (n = 360,000); further: on the % scale 0 is the no-effect control and ±100 the full control effect; nearly all actives have a fitted effect of over 60% in size
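AlphaScreen displacement of biotin-H3(5-23)K14Ac peptide (50 nM final) from BAZ2B (50 nM final) in PBS pH 7.4, 0.01% Tween-20; complex preformed 30 min RT, then compounds (top 110 uM) 30 min RT, beads 20 min dark.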
PLK1 PBD block = blocks phosphopeptide binding to human PLK1 polo-box domain; P53350; Plk1 PBD binding of FITC phosphopeptide, fluorescence polarization; Potency, µM, for inactives: max response, negative = inhibition, most hits filed as inhibitors; actives 2.8% (n = 360,000); further: series mostly up to about 57 µM; on the % scale 0 is the no-effect control and ±100 the full control effect; nearly all actives have a fitted effect of over 65% in size
G9a inh = blocks human histone lysine methyltransferase G9a; Q96KQ7; G9a H3K9 monomethylation, AlphaScreen, 2 h; Potency, µM (titrated, usually from 102 µM), for inactives: at the highest dose activity, negative = inhibition, hits mostly inhibitors; actives 8.8% (n = 350,000); further: on the % scale 0 is the no-effect control and ±100 the full control effect; nearly all actives have a fitted effect of over 75% in size
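Quantitative HTS format: methyltransferase activity on a biotin-tagged H3K9 peptide is measured by AlphaScreen, using a rabbit anti-monomethyl-H3K9 antibody with streptavidin donor and anti-IgG acceptor beads. Final levels are 20 nM enzyme, 500 nM peptide, 20 uM SAM; 2 h RT.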
VDR inhibitor = inhibitors of human vitamin D receptor; VDR-SRC2-3 peptide fluorescence polarization, 2 h; actives 0.93% (n = 400,000); Potency, µM, for inactives: max response, negative = inhibition, actives largely listed as inhibitors; AID 504847; P11473; further: on the % scale 0 is the no-effect control and ±100 the full control effect
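Inhibition of the VDR/SRC2-3 peptide interaction is quantified by fluorescence polarization. Compounds (23 nl, pintool) incubate with the reagents for 2 hours at ambient room temperature.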
Active calls of the source: *; ? = inconclusive; . = no result shown; [ ] = dose if it differs, or a comment. The call rests on the fitted dose curve; in most records, active means well fitted curve in the direction sought with a large enough effect; inconclusive means small, poorly fitted or top-dose-only effect, or another doubt; inactive means no such curve, though single readings can be large; an effect the other way counts as inactive or inconclusive. Potency means the concentration at half of the fitted maximal effect.

SMILES	HP1b binding inh	JMJD2A Tudor inh	BAZ2B inh	PLK1 PBD block	G9a inh	VDR inhibitor
C=CCn1c(SCC(=O)NC2CCS(=O)(=O)C2)nc2sc(CC)cc2c1=O (stereo unspecified)	26%	-14%	-5%	-3%	-2%[59 µM]	5%
O=C(Nc1cc(C(F)(F)F)ccc1-n1cncn1)c1ccc(Cl)cc1	57%	-21%	10%	-14%	-1%	1%
COc1ccccc1CNC(=O)CCn1cnc2ccccc2c1=O	?	56µM*	50µM*	.	16µM*	17%
O=C(Nc1cccc(NC(=O)c2nccc3ccccc23)c1)c1ccco1	1%	-30%	-22%	-5%	45µM*	7%
O=C(COc1coc(CN2CCc3ccccc3C2)cc1=O)Nc1ccc([N+](=O)[O-])cc1	10%	-20%	5%	-11%	?	-18%
COc1c(Cl)cc(Cl)cc1CNCCO	16%	4%	-21%	-14%	8%	-5%
COc1ccccc1-c1cncc(NC(C)=O)n1	.	.	.	-10%	.	.
COc1ccc(C(=O)NCCCNC(=O)c2ccccn2)cc1	22%	-15%	-3%	1%	32%	5%
COc1ccc(C(CNC(=O)Cc2ccc(-c3ccccc3)cc2)N(C)C)cc1 (stereo unspecified)	-17%	-30%	-11%	4%	6%	10%
NCCn1c(-c2ccccc2)cc(C(=O)O)c1-c1ccccc1F	24%	-29%	?	-26%	50µM*	-22%
CCn1c(SCc2nc3sc(C(=O)O)c(C)c3c(=O)[nH]2)nc2ccccc21	28µM*	40µM*	25µM*	?	2.5µM*	-4%
NC(=O)C1CCN(S(=O)(=O)c2cc3c(cc2Cl)NC(=O)CO3)CC1	?	-8%	2%	.	-2%[59 µM]	9%
CCNc1ccc(C(=O)OCC)cc1NC(=O)c1cccc(N(C)C)c1	-18%	?	?	-4%	50µM*	0%
Cc1ccc2c(Sc3ccc(Cl)cc3)c(C(=O)N3CCCCC3)[nH]c2c1	70%	-6%	5%	.	-9%[59 µM]	7%
Cc1ccc(C)c(NC(=S)NC(NC(=O)N(C)C)C(Cl)(Cl)Cl)c1 (stereo unspecified)	16%	-31%	10%	-11%	4.5µM*	0%
COc1cccc(-c2cc(C(F)(F)F)n3ncc(C(=O)OC(C)C)c3n2)c1	42%	6%	9%	.	7%[59 µM]	-13%
COc1ccccc1-c1cn[nH]c(=S)n1	?	50µM*	-36%	?	?	?
Cc1ccc(NC(=O)c2cnn(-c3ccccc3)c2NC(=O)c2ccco2)cc1	-10%	-32%[11.4 µM]	5%	3.4µM*	15%	-22%
CCOc1ccc(N2CC(C(=O)Nc3cccc(S(=O)(=O)N4CCCCC4)c3)CC2=O)cc1 (stereo unspecified)	12%	-21%	-9%	-9%	-30%	10%
COC(=O)c1c(NC(=O)Cc2ccccc2)sc2c1CC(C)(C)NC2(C)C	-9%	-26%	-8%	24µM*	.	-7%
COc1cccc([C@@H]2Oc3ccc(Br)cc3C[C@H]2OC(=O)NCCc2ccc(OC)c(OC)c2)c1	.	.	.	.	.	4%
Cc1ccc(NC(=O)c2ccccc2N2C(=O)C3C4C=CC(C5CC45)C3C2=O)cc1C (stereo unspecified)	12%	-19%	-20%	0%	61%	1%
COc1ccc(C(=O)Oc2cc(C(=S)N3CCOCC3)ccc2OC)cc1	-25%	?	-25%	-24%	32µM*	21%
CCCCc1nc2sc3c(=O)[nH]cnc3c2c2c1CCCC2	21%	-6%	3%	-4%	.	-6%
S=c1[nH]nc(COc2ccccc2)n1/N=C/C(Cl)=C/c1ccccc1	?	?	?	24µM*	10%[0.501 µM]	?
SMILES	HP1b binding inh	JMJD2A Tudor inh	BAZ2B inh	PLK1 PBD block	G9a inh	VDR inhibitor
Cc1ccc(OCC(=O)N/N=C/c2cccn2C)cc1	-27%	-33%	?	-3%	26%[59 µM]	-4%
CCCc1cc(=O)oc2cc(C)cc(OCC(=O)N[C@@H](CSCc3ccccc3)C(=O)O)c12	32%	-13%	2%	-1%	.	-21%
N#Cc1nc(-c2ccccc2Cl)oc1NCc1ccco1	-30%	?	50µM*	-8%	?	11%
Cc1ccc(Nc2nc(-c3cccs3)cs2)nc1	19%	?	?	-28%	?	-22%
Nc1ccc(-n2nnnc2CN2CCOCC2)cc1	10%	-11%	5%	-11%	26%[59 µM]	19%
COc1ccccc1C(=O)Nc1cccc(NC(=O)c2ccccc2C)c1	20%	?	-7%	21µM*	36%[59 µM]	-14%
O=C(CN1c2ccccc2S(=O)(=O)c2ccccc21)Nc1ccccc1Cl	?	-29%	-17%	.	6%[59 µM]	2%
O=C(Nc1ccc(S(=O)(=O)Nc2nccs2)cc1)c1cc(-c2ccccc2)nc2ccccc12	?	32µM*	?	?	7.9µM*	-17%
Cc1ccc(S(=O)(=O)N2[C@@H](c3ccccc3F)C(C(=O)O)=CC[C@H]2c2cccc(Cl)c2)cc1	19%	-27%	5%	-19%	-7%[2.33 µM]	2%
O=C1CN(C(=O)CSc2nc3ccccc3n2CCc2ccccc2)c2ccccc2N1	22%	-1%	-34%	-6%	10µM*	-10%
CN(Cc1ccccc1)C(=O)CN1CCN(C(c2ccccc2)c2ccccc2)CC1	-3%	-20%	-31%	1%	-38%	-4%
COc1ccc(Br)cc1C(=O)N/N=C/c1ccc([N+](=O)[O-])cc1	-4%	-28%	-6%	-26%	-34%	2%
COc1cc(CN2c3ccccc3C(=O)CS2(=O)=O)cc(OC)c1	19%	-17%	.	-9%	.	-5%
O=C(O)c1ccc2c(=O)n(Cc3ccccc3)c(SCc3ccc([N+](=O)[O-])cc3)nc2c1	10%	-35%	-30%	?	?	79µM*
Cc1cc(N)c2ccccc2[n+]1CCCCCCCCCCCCCC[n+]1c(C)cc(N)c2ccccc21	.	.	.	.	0.4µM*	.
COc1ccc(OC)c(S(=O)(=O)Nc2ccc(O)c3ccccc23)c1	71µM*	?	45µM*	?	5.6µM*	-3%
COc1ccc(Cc2nnc(NC(=O)Cc3cccs3)s2)cc1OC	?	-35%[57.1 µM]	28µM*	?	?	-6%
CCOC(=O)c1c(NC(=O)/C=C/c2ccc(OCC)c(OC)c2)sc2c1CCC2	39%	10%	0%	.	28%[59 µM]	-10%
COc1cccc(N2CCN(C(=O)c3cc4cc(Cl)ccc4[nH]3)CC2)c1	-3%	?	-37%	-5%	71µM*	7%
CCOC(=O)c1c(NC(=O)C(Sc2ccccc2)c2ccccc2)sc(C(N)=O)c1C (stereo unspecified)	22%	-6%	11%	?	7.9µM*	-9%
COCCN(C(=O)CSc1nnc(C)n1Cc1ccccc1)c1c(N)n(Cc2ccccc2)c(=O)[nH]c1=O	-12%	?	.	27µM*	?	-1%
Cc1noc(C)c1CSc1nc2ccccc2c(=O)n1-c1ccc(Cl)cc1	29%	-17%	6%	-1%	-9%[59 µM]	-10%
